Laboratory results: the supplement of paper PMC4466140

B1: unnamed (peptide)
chain: IKTRSVPKIPSIESV

Molecular target: AgAbp1
Assay: SPOT peptide array binding signal intensity (averaged, normalized) (arbitrary units (background-subtracted, floor 0; scale differs between SH3 domains)); higher = stronger binding of the SH3 domain to the peptide
How it was run: (§1)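 E. coli BL21(DE3) was used to express GST-fused SH3 domains from four yeast species, which were then purified on glutathione Sepharose. These were incubated at 10 μg/ml in TBS-based blocking buffer overnight at 4°C on cellulose membranes carrying synthetic 15-mer peptides, in which cysteines were replaced by serines. Binding signal is the replicate average of normalized, background-subtracted spot intensity, in arbitrary units that differ between domains.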

Row | Binder | SPOT peptide array binding signal intensity
1 | B1 | 9

Molecular target: AgBbc1
Assay: as above
How it was run: as §1

Row | Binder | SPOT peptide array binding signal intensity
2 | B1 | 78.8

Molecular target: AgBem1-D1
Assay: as above
How it was run: as §1

Row | Binder | SPOT peptide array binding signal intensity
3 | B1 | 40

Molecular target: AgBzz1-D1
Assay: as above
How it was run: as §1

Row | Binder | SPOT peptide array binding signal intensity
4 | B1 | 24.5

Molecular target: AgBzz1-D2
Assay: as above
How it was run: as §1

Row | Binder | SPOT peptide array binding signal intensity
5 | B1 | 33.5

Molecular target: AgCyk3
Assay: as above
How it was run: as §1

Row | Binder | SPOT peptide array binding signal intensity
6 | B1 | 1

Molecular target: AgFus1
Assay: as above
How it was run: as §1

Row | Binder | SPOT peptide array binding signal intensity
7 | B1 | 4

Molecular target: AgHof1
Assay: as above
How it was run: as §1

Row | Binder | SPOT peptide array binding signal intensity
8 | B1 | 27.8

Molecular target: AgHse1
Assay: as above
How it was run: as §1

Row | Binder | SPOT peptide array binding signal intensity
9 | B1 | 19.5

Molecular target: AgLsb1
Assay: as above
How it was run: as §1

Row | Binder | SPOT peptide array binding signal intensity
10 | B1 | 71

Molecular target: AgLsb4
Assay: as above
How it was run: as §1

Row | Binder | SPOT peptide array binding signal intensity
11 | B1 | 873

Molecular target: AgMyo5
Assay: as above
How it was run: as §1

Row | Binder | SPOT peptide array binding signal intensity
12 | B1 | 0.75

Molecular target: AgNbp2
Assay: as above
How it was run: as §1

Row | Binder | SPOT peptide array binding signal intensity
13 | B1 | 2650

Molecular target: AgRvs167
Assay: as above
How it was run: as §1

Row | Binder | SPOT peptide array binding signal intensity
14 | B1 | 12.7

Molecular target: AgSho1
Assay: as above
How it was run: as §1

Row | Binder | SPOT peptide array binding signal intensity
15 | B1 | 3

Molecular target: AgSla1-D1-D2
Assay: as above
How it was run: as §1

Row | Binder | SPOT peptide array binding signal intensity
16 | B1 | ≤ 0

Molecular target: AgSla1-D3
Assay: as above
How it was run: as §1

Row | Binder | SPOT peptide array binding signal intensity
17 | B1 | ≤ 0

Molecular target: CaAbp1-D1
Assay: as above
How it was run: as §1

Row | Binder | SPOT peptide array binding signal intensity
18 | B1 | 182

Molecular target: CaAbp1-D2
Assay: as above
How it was run: as §1

Row | Binder | SPOT peptide array binding signal intensity
19 | B1 | 82

Molecular target: CaBbc1
Assay: as above
How it was run: as §1

Row | Binder | SPOT peptide array binding signal intensity
20 | B1 | 604

Molecular target: CaBem1-D1
Assay: as above
How it was run: as §1

Row | Binder | SPOT peptide array binding signal intensity
21 | B1 | 0.5

Molecular target: CaBzz1-D1
Assay: as above
How it was run: as §1

Row | Binder | SPOT peptide array binding signal intensity
22 | B1 | 197

Molecular target: CaBzz1-D2
Assay: as above
How it was run: as §1

Row | Binder | SPOT peptide array binding signal intensity
23 | B1 | 245

Molecular target: CaCyk3
Assay: as above
How it was run: as §1

Row | Binder | SPOT peptide array binding signal intensity
24 | B1 | 85.5

Molecular target: CaFus1
Assay: as above
How it was run: as §1

Row | Binder | SPOT peptide array binding signal intensity
25 | B1 | 32.5

Molecular target: CaHof1
Assay: as above
How it was run: as §1

Row | Binder | SPOT peptide array binding signal intensity
26 | B1 | ≤ 0

Molecular target: CaHse1
Assay: as above
How it was run: as §1

Row | Binder | SPOT peptide array binding signal intensity
27 | B1 | 5

Molecular target: CaLsb1
Assay: as above
How it was run: as §1

Row | Binder | SPOT peptide array binding signal intensity
28 | B1 | ≤ 0

Molecular target: CaLsb4
Assay: as above
How it was run: as §1

Row | Binder | SPOT peptide array binding signal intensity
29 | B1 | 1880

Molecular target: CaMyo5
Assay: as above
How it was run: as §1

Row | Binder | SPOT peptide array binding signal intensity
30 | B1 | 1.25

Molecular target: CaNbp2
Assay: as above
How it was run: as §1

Row | Binder | SPOT peptide array binding signal intensity
31 | B1 | 320

Molecular target: CaRvs167
Assay: as above
How it was run: as §1

Row | Binder | SPOT peptide array binding signal intensity
32 | B1 | 339

Molecular target: CaRvs167-3
Assay: as above
How it was run: as §1

Row | Binder | SPOT peptide array binding signal intensity
33 | B1 | 15

Molecular target: CaSho1
Assay: as above
How it was run: as §1

Row | Binder | SPOT peptide array binding signal intensity
34 | B1 | ≤ 0

Molecular target: CaSla1-D1-D2
Assay: as above
How it was run: as §1

Row | Binder | SPOT peptide array binding signal intensity
35 | B1 | 123

Molecular target: CaSla1-D3
Assay: as above
How it was run: as §1

Row | Binder | SPOT peptide array binding signal intensity
36 | B1 | ≤ 0

Molecular target: ScAbp1
Assay: as above
How it was run: as §1

Row | Binder | SPOT peptide array binding signal intensity
37 | B1 | 11

Molecular target: ScBbc1
Assay: as above
How it was run: as §1

Row | Binder | SPOT peptide array binding signal intensity
38 | B1 | 37.8

Molecular target: ScBem1-D1
Assay: as above
How it was run: as §1

Row | Binder | SPOT peptide array binding signal intensity
39 | B1 | 38.5

Molecular target: ScBzz1-D1
Assay: as above
How it was run: as §1

Row | Binder | SPOT peptide array binding signal intensity
40 | B1 | 26

Molecular target: ScBzz1-D2
Assay: as above
How it was run: as §1

Row | Binder | SPOT peptide array binding signal intensity
41 | B1 | 13

Molecular target: ScCyk3
Assay: as above
How it was run: as §1

Row | Binder | SPOT peptide array binding signal intensity
42 | B1 | ≤ 0

Molecular target: ScFus1
Assay: as above
How it was run: as §1

Row | Binder | SPOT peptide array binding signal intensity
43 | B1 | ≤ 0

Molecular target: ScHof1
Assay: as above
How it was run: as §1

Row | Binder | SPOT peptide array binding signal intensity
44 | B1 | 16.2

Molecular target: ScHse1
Assay: as above
How it was run: as §1

Row | Binder | SPOT peptide array binding signal intensity
45 | B1 | 26

Molecular target: ScLsb1
Assay: as above
How it was run: as §1

Row | Binder | SPOT peptide array binding signal intensity
46 | B1 | 4

Molecular target: ScLsb2
Assay: as above
How it was run: as §1

Row | Binder | SPOT peptide array binding signal intensity
47 | B1 | 61

Molecular target: ScLsb3
Assay: as above
How it was run: as §1

Row | Binder | SPOT peptide array binding signal intensity
48 | B1 | 4820

Molecular target: ScLsb4
Assay: as above
How it was run: as §1

Row | Binder | SPOT peptide array binding signal intensity
49 | B1 | 1030

Molecular target: ScMyo3
Assay: as above
How it was run: as §1

Row | Binder | SPOT peptide array binding signal intensity
50 | B1 | 4.5

Molecular target: ScMyo5
Assay: as above
How it was run: as §1

Row | Binder | SPOT peptide array binding signal intensity
51 | B1 | 7

Molecular target: ScNbp2
Assay: as above
How it was run: as §1

Row | Binder | SPOT peptide array binding signal intensity
52 | B1 | 3220

Molecular target: ScPex13
Assay: as above
How it was run: as §1

Row | Binder | SPOT peptide array binding signal intensity
53 | B1 | 633

Molecular target: ScRvs167
Assay: as above
How it was run: as §1

Row | Binder | SPOT peptide array binding signal intensity
54 | B1 | 2950

Molecular target: ScSho1
Assay: as above
How it was run: as §1

Row | Binder | SPOT peptide array binding signal intensity
55 | B1 | 25.5

Molecular target: ScSla1-D1-D2
Assay: as above
How it was run: as §1

Row | Binder | SPOT peptide array binding signal intensity
56 | B1 | 146

Molecular target: ScSla1-D3
Assay: as above
How it was run: as §1

Row | Binder | SPOT peptide array binding signal intensity
57 | B1 | 38.5

Molecular target: SpAbp1-D1
Assay: as above
How it was run: as §1

Row | Binder | SPOT peptide array binding signal intensity
58 | B1 | 5

Molecular target: SpBbc1
Assay: as above
How it was run: as §1

Row | Binder | SPOT peptide array binding signal intensity
59 | B1 | 28.8

Molecular target: SpBzz1-D1
Assay: as above
How it was run: as §1

Row | Binder | SPOT peptide array binding signal intensity
60 | B1 | 236

Molecular target: SpBzz1-D2
Assay: as above
How it was run: as §1

Row | Binder | SPOT peptide array binding signal intensity
61 | B1 | 0.5

Molecular target: SpCyk3
Assay: as above
How it was run: as §1

Row | Binder | SPOT peptide array binding signal intensity
62 | B1 | ≤ 0

Molecular target: SpHof1
Assay: as above
How it was run: as §1

Row | Binder | SPOT peptide array binding signal intensity
63 | B1 | 6

Molecular target: SpHof1-2
Assay: as above
How it was run: as §1

Row | Binder | SPOT peptide array binding signal intensity
64 | B1 | 9

Molecular target: SpHof1-3
Assay: as above
How it was run: as §1

Row | Binder | SPOT peptide array binding signal intensity
65 | B1 | 150

Molecular target: SpHse1
Assay: as above
How it was run: as §1

Row | Binder | SPOT peptide array binding signal intensity
66 | B1 | ≤ 0

Molecular target: SpLsb1
Assay: as above
How it was run: as §1

Row | Binder | SPOT peptide array binding signal intensity
67 | B1 | 24.2

Molecular target: SpLsb4
Assay: as above
How it was run: as §1

Row | Binder | SPOT peptide array binding signal intensity
68 | B1 | 6060

Molecular target: SpMyo1
Assay: as above
How it was run: as §1

Row | Binder | SPOT peptide array binding signal intensity
69 | B1 | 11.5

Molecular target: SpNbp2
Assay: as above
How it was run: as §1

Row | Binder | SPOT peptide array binding signal intensity
70 | B1 | ≤ 0

Molecular target: SpPex13
Assay: as above
How it was run: as §1

Row | Binder | SPOT peptide array binding signal intensity
71 | B1 | ≤ 0

Molecular target: SpRvs167
Assay: as above
How it was run: as §1

Row | Binder | SPOT peptide array binding signal intensity
72 | B1 | 1930

Molecular target: SpSla1-D1-D2
Assay: as above
How it was run: as §1

Row | Binder | SPOT peptide array binding signal intensity
73 | B1 | 4

Molecular target: SpSla1-D3
Assay: as above
How it was run: as §1

Row | Binder | SPOT peptide array binding signal intensity
74 | B1 | 1
